Experimental data: PubChem BioAssay
Unmarked numbers belong to inactive results. For some assays here: Measured potencies and affinities stand elsewhere. Active and inactive are the calls of the source. Unless noted, no rule for the calls is given here.

Experiments:
[1] = antimalarial activity against Dd2 strain (AID 2302;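 active = growth inhibition above 50% at the single 2 µM test dose, taken to imply half-maximal potency below 2 µM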;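 also: 0% = DMSO untreated growth and 100% = chloroquine plus artemisinin killed control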); settings: P. falciparum Dd2 in RBCs, LDH growth readout, 72 h; at 2 µM; hits give high values
[2] = HepG2 cytotoxicity, primary screen, cytotoxicity control for P. falciparum antimalarial project, cell-based, ATP luminescence (AID 2303;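 active = inhibition above 50%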;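 also: 0% = DMSO wells and 100% = digitonin-killed cells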); settings: HepG2 viability, 24-48 h, at 10 µM, hits give high values
[3] = target: L-lactate dehydrogenase (Plasmodium falciparum (isolate CDC / Honduras)) (UniProt Q27743); assay: PfLDH activity inhibition – cell lysate, 3D7 strain, counter-screen for P. falciparum growth inhibition project (AID 2304);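 also: 0% = vehicle and 100% = reference inhibitor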; settings: P. falciparum 3D7 crude extract, LDH APAD/NBT absorbance; at 2 µM; hits give high values
[4] = inhibition of 3D7 malaria parasite growth – strain 3D7 (AID 2306);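 also: 0% = DMSO wells and 100% = chloroquine plus artemisinin control wells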; settings: P. falciparum 3D7 erythrocytic growth, LDH absorbance, 72 h; at 2 µM; hits give high values
[5] = target: Calcium-dependent protein kinase 1 (Plasmodium falciparum (isolate 3D7)) (UniProt P62344); assay: PfCDPK1 kinase inhibitors, biochemical, TCAMS library (AID 1159585; cut-off not given, nearly all actives have IC50 up to about 0.98 µM;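 also: inhibitors leave more ATP so luminescence rises with inhibition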); settings: recombinant PfCDPK1, Kinase-Glo ATP depletion luminescence
[6] = target: Plasmodium falciparum protein kinase 6 (PK6, PF3D7_1337100) (UniProt Q8IDW1); assay: PfPK6 kinase inhibitors, biochemical, TCAMS library (AID 1159586); settings: recombinant PfPK6, Kinase-Glo ATP depletion luminescence
[7] = target: Protein kinase 7 (PK7), Plasmodium falciparum 3D7 (PF3D7_0213400) (UniProt Q7YTF7); assay: inhibition of Plasmodium PK7 catalytic activity – biochemical, TCAMS antimalarial set, Kinase-Glo luminescence (AID 1159587); settings: recombinant PfPK7, Kinase-Glo ATP depletion luminescence
[8] = target: Calcium-dependent protein kinase 4 (Plasmodium falciparum (isolate 3D7)) (UniProt Q8IBS5); assay: PfCDPK4 kinase inhibitors, biochemical, TCAMS library (AID 1159588; cut-off not given, nearly all actives have IC50 up to about 0.91 µM); settings: recombinant PfCDPK4, Kinase-Glo ATP depletion luminescence
Calcium-dependent protein kinase 4 (Plasmodium falciparum (isolate 3D7)), sequence (Q8IBS5 whole entry, looked up): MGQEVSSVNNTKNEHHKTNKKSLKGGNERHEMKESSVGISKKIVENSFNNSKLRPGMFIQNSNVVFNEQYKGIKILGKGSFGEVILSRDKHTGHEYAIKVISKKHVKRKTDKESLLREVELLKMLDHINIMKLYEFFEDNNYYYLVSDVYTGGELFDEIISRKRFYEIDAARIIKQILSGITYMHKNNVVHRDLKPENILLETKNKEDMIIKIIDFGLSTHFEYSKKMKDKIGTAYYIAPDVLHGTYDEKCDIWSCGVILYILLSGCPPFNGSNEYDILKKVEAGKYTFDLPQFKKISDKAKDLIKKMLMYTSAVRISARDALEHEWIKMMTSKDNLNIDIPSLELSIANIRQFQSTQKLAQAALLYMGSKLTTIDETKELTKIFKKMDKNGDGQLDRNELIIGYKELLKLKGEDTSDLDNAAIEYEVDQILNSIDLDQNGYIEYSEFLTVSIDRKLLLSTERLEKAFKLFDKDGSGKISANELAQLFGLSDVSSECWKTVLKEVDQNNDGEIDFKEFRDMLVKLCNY

Plasmodium falciparum protein kinase 6 (PK6, PF3D7_1337100), sequence (Q8IDW1 1-305): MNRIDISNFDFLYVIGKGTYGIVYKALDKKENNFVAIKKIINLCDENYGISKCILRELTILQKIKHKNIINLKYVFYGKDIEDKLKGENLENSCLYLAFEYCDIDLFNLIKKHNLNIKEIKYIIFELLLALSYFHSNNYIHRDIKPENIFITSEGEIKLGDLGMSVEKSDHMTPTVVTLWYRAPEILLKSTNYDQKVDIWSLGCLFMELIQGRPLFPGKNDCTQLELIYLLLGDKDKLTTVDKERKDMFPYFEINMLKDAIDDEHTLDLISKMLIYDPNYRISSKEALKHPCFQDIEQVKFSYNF
L-lactate dehydrogenase (Plasmodium falciparum (isolate CDC / Honduras)), sequence (Q27743 whole entry, looked up): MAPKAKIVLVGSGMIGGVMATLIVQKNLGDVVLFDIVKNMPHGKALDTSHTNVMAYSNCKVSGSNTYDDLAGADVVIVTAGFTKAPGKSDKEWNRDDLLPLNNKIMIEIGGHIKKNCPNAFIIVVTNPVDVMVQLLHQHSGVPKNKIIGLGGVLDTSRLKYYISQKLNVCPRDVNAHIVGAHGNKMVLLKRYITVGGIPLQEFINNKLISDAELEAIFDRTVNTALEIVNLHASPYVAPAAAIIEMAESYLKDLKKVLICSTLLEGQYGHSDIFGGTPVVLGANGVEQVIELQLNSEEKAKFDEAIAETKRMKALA
Protein kinase 7 (PK7), Plasmodium falciparum 3D7 (PF3D7_0213400), sequence (Q7YTF7 1-343): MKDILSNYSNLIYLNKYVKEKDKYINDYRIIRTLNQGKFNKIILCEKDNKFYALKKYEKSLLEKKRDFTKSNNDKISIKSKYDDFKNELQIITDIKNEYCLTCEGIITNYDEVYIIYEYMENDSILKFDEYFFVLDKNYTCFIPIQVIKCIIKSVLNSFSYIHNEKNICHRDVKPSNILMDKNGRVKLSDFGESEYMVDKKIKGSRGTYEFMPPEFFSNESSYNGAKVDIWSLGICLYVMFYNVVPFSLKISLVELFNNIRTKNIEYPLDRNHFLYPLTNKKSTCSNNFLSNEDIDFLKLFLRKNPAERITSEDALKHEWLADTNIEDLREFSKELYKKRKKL
Calcium-dependent protein kinase 1 (Plasmodium falciparum (isolate 3D7)), sequence (P62344 whole entry, looked up): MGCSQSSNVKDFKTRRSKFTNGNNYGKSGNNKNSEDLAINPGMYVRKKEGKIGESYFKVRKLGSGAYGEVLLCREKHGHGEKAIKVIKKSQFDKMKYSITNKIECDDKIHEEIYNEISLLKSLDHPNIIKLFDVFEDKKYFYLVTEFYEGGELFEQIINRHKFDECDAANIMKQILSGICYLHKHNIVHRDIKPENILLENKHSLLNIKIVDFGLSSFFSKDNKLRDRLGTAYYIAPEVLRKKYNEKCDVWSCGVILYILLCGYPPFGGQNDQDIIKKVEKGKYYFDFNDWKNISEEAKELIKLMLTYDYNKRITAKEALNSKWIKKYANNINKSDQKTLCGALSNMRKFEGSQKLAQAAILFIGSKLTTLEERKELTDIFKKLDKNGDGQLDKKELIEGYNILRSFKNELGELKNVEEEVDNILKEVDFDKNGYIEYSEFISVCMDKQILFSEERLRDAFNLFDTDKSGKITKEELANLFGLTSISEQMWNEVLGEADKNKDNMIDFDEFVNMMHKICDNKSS

| SMILES | growth inhibition [1] | inhibition [2] | inhibition [3] | growth inhibition [4] | outcome [5] | outcome [6] | outcome [7] | outcome [8] |
| --- | --- | --- | --- | --- | --- | --- | --- | --- |
| Cc1cc(NC(=O)Nc2ccc3ccn(C)c3c2)c2ccccc2n1 | 69% (active) | 11% | -1% | 102% (active) | inactive | inactive | inactive | inactive |
| OC(CNc1ccnc(Nc2ccccc2)n1)c1ccc(C(F)(F)F)cc1 (stereo not given) | 39% | 3% | -2% | 101% (active) | inactive | inactive | inactive | inactive |
| CC(C)c1ccc(OCCCON2C(N)=NC(N)=NC2(C)C)cc1 | 97% (active) | 69% (active) | 0% | 93% (active) | inactive | inactive | inactive | inactive |
| CC1CCN(Cc2ccc(NC(=O)c3cc4ccc5cccnc5c4[nH]3)cc2)CC1 | 93% (active) | 10% | -1% | 101% (active) | inactive | inactive | inactive | inactive |
| O=C(Nc1ccc(F)cc1)NC1CCN(c2ccnc3cc(Cl)ccc23)CC1 | 57% (active) | 10% | 0% | 97% (active) | inactive | inactive | inactive | inactive |
| COc1ccc(Cn2c(Nc3cccc(C(F)(F)F)c3)nc3cc(C(=O)NC(C)C)cnc32)cc1Cl | 81% (active) | -6% | 1% | 85% (active) | inactive | inactive | inactive | inactive |
| CCCCCCCNC(=O)NCC1CCCN(CCCCCNC(=O)/C=C/c2ccc(Cl)c(Cl)c2)C1 (stereo not given) | 7% | 98% (active) | -1% | 86% (active) | inactive | inactive | inactive | inactive |
| COc1ccc(Oc2ccc(Nc3ccnc4ccc(C(F)(F)F)cc34)cc2)cc1OC | 17% | -2% | 2% | 90% (active) | inactive | inactive | inactive | inactive |
| O=C(NC1CCCCC1)N(Cc1ccc(-c2cccc(CNCc3ccc4c(c3)OCO4)c2)cc1)C1CCN(Cc2ccccc2)CC1 | 72% (active) | 23% | 4% | 101% (active) | inactive | inactive | inactive | inactive |
| CC(C)c1ccc(S(=O)(=O)Nc2cccc(CCN3CCC(N4CCCCC4)CC3)c2)cc1 | 35% | 37% | 6% | 101% (active) | inactive | inactive | inactive | inactive |
| Cc1ccc(O)c(-c2cc(C(=O)Nc3ccc(S(=O)(=O)N4CCCC(C)C4)cc3)[nH]n2)c1 (stereo not given) | 97% (active) | 27% | -2% | 96% (active) | inactive | inactive | inactive | inactive |
| COc1ccccc1C1CCN(C2CCC(NC(=O)/C=C/c3cccc(Cl)c3F)CC2)CC1 (stereo not given) | 19% | 50% (active) | -4% | 96% (active) | inactive | inactive | inactive | inactive |
| COc1ccc(NC(=O)[C@H](Cc2ccccc2)Nc2cc(C)nc(NCCc3ccccc3OC)n2)cc1 | 83% (active) | 10% | 3% | 100% (active) | inactive | inactive | inactive | inactive |
| CCCc1cc(NC2CCN(C)CC2)nc(Nc2cccc(OC)c2)n1 | 28% | 31% | -3% | 100% (active) | inactive | inactive | inactive | inactive |
| c1nc2nc3c(c(Nc4ccc5c(c4)CCC5)n2n1)CCC3 | 70% (active) | -1% | -5% | 87% (active) | inactive | inactive | inactive | inactive |
| O=C(/C=C/c1ccc(Cl)c(Cl)c1)NCCCCCN1CCCC(C(=O)Nc2ccc(Cl)cc2)C1 (stereo not given) | -3% | 35% | -3% | 98% (active) | inactive | inactive | inactive | inactive |
| Cc1cc(N)c2cc(NC(=O)c3cccc(C(=O)Nc4ccc5nc(C)cc(N)c5c4)c3)ccc2n1 | 92% (active) | 9% | 4% | 94% (active) | inactive | inactive | inactive | inactive |
| Cc1cc(-c2cccc(CNCc3ccccc3)c2)ccc1S(=O)(=O)NCCN1CCCC1 | 58% (active) | 40% | 1% | 98% (active) | inactive | inactive | inactive | inactive |
| CC(C)(CNC(=O)[C@@H]1CCCN(CCOc2ccc(Cl)cc2)C1)c1nc(-c2ccc(Cl)c(O)c2)c(-c2ccncc2)[nH]1 | 57% (active) | 58% (active) | -7% | 92% (active) | inactive | inactive | inactive | inactive |
| Nc1nc(N)c2nc(C3CC=CCC3)c(N)nc2n1 (stereo not given) | 0% | 67% (active) | -5% | 95% (active) | inactive | inactive | inactive | inactive |

| SMILES | growth inhibition [1] | inhibition [2] | inhibition [3] | growth inhibition [4] | outcome [5] | outcome [6] | outcome [7] | outcome [8] |
| --- | --- | --- | --- | --- | --- | --- | --- | --- |
| CCCOc1ccc(NC(=O)c2cccs2)cc1Cl | 86% (active) | 1% | -4% | 88% (active) | inactive | inactive | inactive | inactive |
| COc1ccc2ncc(F)c([C@H](O)CN3CCC(NCc4ccc5c(c4)NC(=O)CS5)CC3)c2c1 | 98% (active) | 7% | -13% | 102% (active) | inactive | inactive | inactive | inactive |
| CC(C)c1ccc(NC(=O)N[C@H]2CCN(CCCCCNC(=O)/C=C/c3ccc(Cl)c(Cl)c3)C2)cc1 | 14% | 56% (active) | 7% | 100% (active) | inactive | inactive | inactive | inactive |
| CCCOc1cc(OCCC)cc(-c2ccc(C(=O)Nc3ccc4ccc(C)nc4c3)c(=O)[nH]2)c1 | 76% (active) | 11% | 5% | 101% (active) | inactive | inactive | inactive | inactive |
| Cc1cccc2[nH]c(-c3ccc(-c4ccc(CN5CCOCC5)cc4)cc3)nc12 | 86% (active) | 29% | 0% | 92% (active) | inactive | inactive | inactive | inactive |
| CC1CN(CC(O)Cn2c3ccc(Br)cc3c3cc(Br)ccc32)CC(C)O1 (stereo not given) | 100% (active) | -1% | 3% | 102% (active) | inactive | inactive | inactive | inactive |
| O=C1NC(c2ccc(N3CCCCCC3)cc2)Nc2ccccc21 (stereo not given) | 96% (active) | 19% | 0% | 96% (active) | inactive | inactive | inactive | inactive |
| COc1cc(C(=O)N2CC[C@@H](CCN3CCC4(CC3)CN(S(C)(=O)=O)c3ccccc34)C[C@H]2Cc2ccc(Cl)c(Cl)c2)cc(OC)c1OC | 99% (active) | 29% | 4% | 101% (active) | inactive | inactive | inactive | inactive |
| CC1CCC(NCc2ccc3c(CNC4CCC(C)CC4)c(O)ccc3c2O)CC1 (stereo not given) | 99% (active) | 4% | -2% | 101% (active) | inactive | inactive | inactive | inactive |
| c1ccc(-c2nnc(-c3ccccn3)nc2NC2CCCCC2)cc1 | 80% (active) | 74% (active) | 6% | 97% (active) | inactive | inactive | inactive | inactive |
| O=C(NCc1cccc(F)c1)Nc1ccc(-c2cccc(-c3nc4ccc(F)cc4[nH]3)c2)cc1 | 2% | 31% | 7% | 88% (active) | inactive | inactive | inactive | inactive |
| CC(C)N1CCN(C(CN2CCN(CCCOc3cccc(-c4ccccc4)c3)CC2)c2ccc(F)cc2)CC1 (stereo not given) | 99% (active) | 100% (active) | -2% | 100% (active) | inactive | inactive | inactive | inactive |
| CN1CCN(c2ccnc3ccc(NC(=O)Nc4ccc(Br)cc4)cc23)CC1 | 99% (active) | 12% | -5% | 101% (active) | inactive | inactive | inactive | inactive |
| CN(C)c1ccc(NC2=NC(C)(C)N=C(N)N2)cc1 | 5% | -1% | -4% | 95% (active) | inactive | inactive | inactive | inactive |
| CCCn1cnc2cc(C(=O)Nc3ccc(-c4cccc(CN(C)C)c4)cc3)ccc2c1=O | 6% | 26% | -6% | 95% (active) | inactive | inactive | inactive | inactive |
| COc1cc(NCCCNC(=O)c2cc3c(Cl)cc(Cl)cc3[nH]2)nc2ccccc12 | 100% (active) | 96% (active) | -1% | 100% (active) | inactive | inactive | inactive | inactive |
| O=C(NCc1ccc(Cl)c(Cl)c1)c1ccc(C2CCN(Cc3ccc4nc[nH]c4c3)CC2)cc1 | 31% | 1% | -1% | 100% (active) | inactive | inactive | inactive | inactive |
| CN1CCN(c2ccc(CNc3ccc4ncc(-c5cccc(OC(F)(F)F)c5)n4n3)cc2)CC1 | 78% (active) | 25% | 3% | 89% (active) | inactive | inactive | inactive | inactive |
| Oc1ccc(Nc2ccnc3cc(Cl)ccc23)cc1 | 97% (active) | 0% | 0% | 100% (active) | inactive | inactive | inactive | inactive |
| CC[C@H](N=C(Nc1ccc(-c2ccccc2)cc1)Nc1ccc(C#N)cc1O)c1ccccc1 | 97% (active) | -6% | 4% | 99% (active) | inactive | inactive | inactive | inactive |
